{"source": "PubChem BioAssay (NCATS)", "note": "Results filed as inconclusive are left out. Where a call stands in place of a potency, no number is given. Active and inactive are the calls of the source. Calls follow the shape of the dose curve; as a rule, active = well fitted inhibition curve with a large enough effect; inconclusive = small, poorly fitted or top-dose-only effect; inactive = flat fitted curve, though single readings scatter. Where a SMILES comes first, the peptide text is derived from it. [ ]: non-standard residue; d: D form. ξ: configuration not given here. ξPhe(βξ-Me) = CC(c1ccccc1)C(N)C(=O)O; GABA = NCCCC(=O)O"}
{"molecular_target": "Glutathione peroxidase 1 (Homo sapiens) (UniProt P07203)", "sequence (P07203 whole entry, looked up)": "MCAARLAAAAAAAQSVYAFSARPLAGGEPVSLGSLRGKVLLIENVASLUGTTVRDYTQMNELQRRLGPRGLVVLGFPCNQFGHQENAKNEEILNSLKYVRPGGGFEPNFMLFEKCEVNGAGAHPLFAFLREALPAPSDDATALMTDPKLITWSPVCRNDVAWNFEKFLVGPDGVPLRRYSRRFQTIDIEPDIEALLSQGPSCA", "assay": "Primary qHTS Assay for Inhibitors of Recombinant Selenoprotein Glutathione Peroxidase 1 (GPX1) (AID 1845191); also: nearly all actives have a fitted effect of over 65% in size", "conditions": "recombinant GPX1, GR-coupled NADPH fluorescence, 15 min; series mostly up to 48.8 µM", "method_in_brief": "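10 nM GPX1 + cpd, 30 min RT; start w/ 1 mM GSH, 0.5 mM cumene hydroperoxide, 0.5 mM NADPH, 100 nM GR, 0.01% BSA; buffer 50 mM Tris-HCl pH 7.5, 2 mM EDTA, 150 mM NaCl; Fl 340/450, 0 & 15 min.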"}
{"smiles": "CCCCS(=O)(=O)Nc1ncnc(OCCOc2ncc(Br)cn2)c1-c1ccc(Br)cc1", "Potency": "inactive"}
{"smiles": "CCC(C)/C=C(C)/C=C/C1=CC2=C(Cl)C(=O)C(C)(OC(C)=O)C(=O)C2=CN1C1CCCCN(C(CCC(N)=O)C(=O)O)C1=O", "note": "(stereo not given)", "Potency": "inactive"}
{"smiles": "C=C1CC2C3(C)C(O)CC(=O)C(C)(C)C3C(OC(C)=O)C(OC(C)=O)C2(C)C2C(=O)OC(C)(C(=O)OC)C(=O)C12C", "note": "(stereo not given)", "Potency": "inactive"}
{"smiles": "O=S(=O)(Nc1ccc(C(O)(C(F)(F)F)C(F)(F)F)cc1)c1cccs1", "Potency": "inactive"}
{"smiles": "C[C@@H]1O[C@@H](O[C@H]2[C@H](O)[C@@H](C(=O)O)O[C@@H](O[C@H]3CC[C@@]4(C)C(CC[C@]5(C)C4CC=C4C6CC(C)(C)CC[C@]6(C(=O)O)CC[C@]45C)C3(C)C)[C@@H]2O[C@@H]2O[C@H](CO)[C@@H](O)[C@H](O)[C@H]2O)[C@H](O)[C@H](O)[C@H]1O", "note": "(stereo not given in full)", "Potency": "inactive"}
{"smiles": "CC(C)CC1NC(=O)C(C(C)c2ccccc2)NC(=O)C(C(C)C)NC(=O)C(C)NC(=O)CCCNC(=O)C(Cc2c[nH]c3ccccc23)NC(=O)C(C)NC1=O", "note": "(stereo not drawn) (cyclo([GABA]AV[ξPhe(βξ-Me)]LAW); configuration not given here)", "Potency": "inactive"}
{"smiles": "CC1CCC(=O)CC(O)C(O)CC(=O)O1", "note": "(stereo not given)", "Potency": "inactive"}
{"smiles": "COc1c(C)c(OCC=C(C)C)cc2c1C(=O)NC2=O", "Potency": "inactive"}
{"smiles": "CC1CCC2(C(=O)OC3OC(CO)C(O)C(O)C3O)CCC3(C(=O)O)C(=CCC4C5(C)CCC(OC6OC(C)C(O)C(O)C6O)C(C)(C)C5CCC43C)C2C1C", "note": "(stereo not given)", "Potency": "inactive"}
{"smiles": "C=C(C(=O)OC)C1CCC2(C)C(O[C@@H]3O[C@H](CO)[C@@H](O)[C@H](O)[C@H]3O)CC(=O)C(C)C2C1O", "note": "(stereo not given in full)", "Potency": "inactive"}
{"smiles": "CCc1c(CC(N)=O)c2cc(OCCCP(=O)(O)O)ccc2n1Cc1ccccc1", "Potency": "inactive"}
{"smiles": "Cc1coc2c1CC1OC1(C)CCC1OC1(C)C2", "note": "(stereo not given)", "Potency": "inactive"}
{"smiles": "C[C@@]12C[C@]3(O)O[C@H](O1)[C@]1(COC(=O)c4ccccc4)[C@H]3C[C@@]12O[C@@H]1O[C@H](COC(=O)c2ccccc2)[C@@H](O)[C@H](O)[C@H]1O", "Potency": "inactive"}
{"smiles": "C[C@@H]1O[C@@H](OC[C@H]2O[C@@H](OCCc3ccccc3)[C@H](O)[C@@H](O)[C@@H]2O)[C@H](O)[C@H](O)[C@H]1O", "Potency": "inactive"}
{"smiles": "CC1(C)CC2C(O)C3=C(CC(C)(O)C2C1)C(=O)OC3O", "note": "(stereo not given)", "Potency": "inactive"}
